Results on 37 compounds are retold here after PubChem BioAssay (EPA / NIEHS).

What is called AC50 is the midpoint of the concentration-response curve, whichever way the signal moves.

Each structure is given as a SMILES string. Inconclusive results are not listed. Active and inactive are the calls of the source. The calls were made as follows: active = hit-call score of the fitted dose curve at least 0.9, where 1 is the maximum; inconclusive = response in the unintended direction; inactive = score below 0.9.

Assay [1] has as its target Estrogen receptor (Homo sapiens) (UniProt P03372). Put plainly: OT_ER_ERaERa_0480: Odyssey Thera (OT) 8-hour HEK293T Protein-Complementation Assay for Estrogen Receptor-alpha/-alpha Homodimer (AID 2283351).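 Also: rise in fluorescence from reassembled reporter fragments on ERα LBD homodimer in nucleus or whole cell.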 In short, it runs like this: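 HEK293T cells stably expressing the human ERα ligand-binding domain (aa 310-547) as a homodimer PCA were dosed with compound for 8 h. Gain of fluorescence intensity versus DMSO vehicle was read by laser scanning cytometry.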

The target in assay [2] is T1, Estrogen receptor (Homo sapiens) + Estrogen receptor beta (Homo sapiens) (UniProt P03372+Q92731). Put plainly: OT_ER_ERaERb_0480: Odyssey Thera (OT) 8-hour HEK293T Protein-Complementation Assay for Estrogen Receptor-alpha/-beta Heterodimer (AID 2283352). In short, it runs like this:
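Fluorescence intensity readout from a protein-fragment complementation reporter in HEK293T; ER-alpha/ER-beta LBD heterodimer. Dosing 8 h. Gain-of-signal fit relative to DMSO negative control; laser scanning cytometry of whole-well cell population.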

Assay [3] deals with T1, Estrogen receptor (Homo sapiens) + Estrogen receptor beta (Homo sapiens). Put plainly: OT_ER_ERaERb_1440: Odyssey Thera (OT) 24-hour HEK293T Protein-Complementation Assay for Estrogen Receptor-alpha/-beta Homodimer (AID 2283356).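 Also: heteromer of ER alpha and ER beta binding domains; hits raise reporter fluorescence and both agonists and antagonists give an increase.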 In short, it runs like this:
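Readout: mean fluorescence intensity in nucleus (agonists) or nucleus plus cytoplasm (antagonists), read by laser scanning cytometer after 24 h compound exposure of HEK293T cells carrying ERα/ERβ LBD fragment-complementation constructs; DMSO baseline.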

For assay [4], the target named is human Peroxisome Proliferator-activated Receptor alpha (PPARa), PPARA (gene 5465) (UniProt Q07869). Put plainly: NVS_NR_hPPARa: NovaScreen (NVS) Nuclear Receptor Binding Assay for human Peroxisome Proliferator-activated Receptor alpha (PPARa) (AID 2283359).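 Also: activity means loss of TR-FRET signal versus DMSO baseline.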 In short, it runs like this: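 Cell-free TR-FRET binding assay with extracted PPARα protein, read 1 h after dosing. Primary screen in duplicate at 25 uM, with actives retested in concentration series. Loss of signal versus DMSO.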
Chain of human Peroxisome Proliferator-activated Receptor alpha (PPARa), PPARA (gene 5465) (Q07869 whole entry, looked up): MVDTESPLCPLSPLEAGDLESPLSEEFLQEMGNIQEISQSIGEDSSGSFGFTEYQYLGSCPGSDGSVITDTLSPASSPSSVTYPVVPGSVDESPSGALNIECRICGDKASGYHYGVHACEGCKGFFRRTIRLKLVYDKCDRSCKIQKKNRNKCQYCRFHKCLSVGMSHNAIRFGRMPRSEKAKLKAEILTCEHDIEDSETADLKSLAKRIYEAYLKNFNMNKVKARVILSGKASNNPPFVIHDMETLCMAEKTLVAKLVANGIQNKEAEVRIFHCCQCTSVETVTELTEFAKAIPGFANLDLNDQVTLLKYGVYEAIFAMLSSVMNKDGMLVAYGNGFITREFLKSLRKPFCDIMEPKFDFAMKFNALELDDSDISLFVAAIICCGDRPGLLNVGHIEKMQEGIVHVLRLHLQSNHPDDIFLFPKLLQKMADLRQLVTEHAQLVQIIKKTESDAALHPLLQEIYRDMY

Assay [5] has as its target Retinoic acid receptor alpha (Homo sapiens) (UniProt P10276). The experiment in a line: NVS_NR_hRAR_Antagonist: NovaScreen (NVS) Nuclear Receptor Binding Assay for human Retinoic Acid Alpha Receptor Antagonism (RAR) (AID 2283358). An outline of the steps:
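Cell-free TR-FRET binding assay with extracted human RARalpha in antagonist mode, read 2 h after dosing. Loss of signal was fitted relative to DMSO; the primary screen used 25 uM in duplicate, with concentration series on follow-up.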

Assay [6] addresses Androgen Receptor/SRC-1 Co-activator, AR (gene 367) (UniProt P10275). Put plainly: OT_AR_ARSRC1_0960: Odyssey Thera (OT) 16-hour HEK293T Protein-Complementation Assay for Androgen Receptor/SRC-1 Co-activator (AID 2283353).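 Also: actives raise the signal above DMSO so potency reflects increased AR and SRC-1 complex.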 In short, it runs like this: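 HEK293T cells stably expressing AR and SRC-1 fused to split Venus YFP fragments via (Gly4Ser)2 linkers were dosed for 16 h. Nuclear/cytoplasmic fluorescence ratio at 488 nm, ≥400 cells per image, fitted for gain of signal versus DMSO.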

Assay [7] has the same target. Put plainly: OT_AR_ARSRC1_0480: Odyssey Thera (OT) 8-hour HEK293T Protein-Complementation Assay for Androgen Receptor/SRC-1 Co-activator (AID 2283354).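 Also: hits raise the complementation signal above DMSO so AC50 marks enhancers.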 On the procedure:
OT_AR_ARSRC1_0480 is a cell-based, single-readout assay that uses HEK293T, a human kidney cell line, with measurements taken at 8 hours after chemical dosing in a 384-well plate.OT_AR_ARSRC1_0480 is one of one assay component(s) measured or calculated from the OT_AR_ARSRC1_0480 assay. It is designed to make measurements of protein fragment complementation, a form of binding reporter, as detected with fluorescence intensity signals by Protein-fragment Complementation technology.Data from the assay component OT_AR_ARSRC1_0480 was analyzed into 1 assay endpoint. This assay endpoint, OT_AR_ARSRC1_0480, was analyzed in the positive analysis fitting direction relative to DMSO as the negative control and baseline of activity. Using a type of binding reporter, measures of receptor for gain-of-signal activity can be used to understand the binding at the pathway-level as they relate to the gene AR. Furthermore, this assay endpoint can be referred to as a primary readout, because the performed assay has only produced 1 assay endpoint. To generalize the intended target to other relatable targets, this assay endpoint is annotated to the nuclear receptor intended target family, where the subfamily is steroidal.
Protein-fragment complementation assay, or PCA, is a method for the identification and quantification of protein-protein interactions. In the PCA, the proteins of interest ("bait" and "prey") are each covalently linked to fragments of a third protein (e.g. DHFR, which acts as a "reporter"). Interaction between the bait and the prey proteins brings the fragments of the reporter protein in close proximity to allow them to form a functional reporter protein whose activity can be measured. The OT AR / SRC-1 assay assessed androgen receptor chemical interactions using a rapidly maturing, intensely fluorescent mutant of YFP known as Venus, rationally dissected into two separate fragments. […] Fusion constructs were transfected into HEK293T cells with a (Gly4Ser)2 linker between the AR/SRC-1 and YFP fragment genes to facilitate complementation when interacting proteins bring fragments into close proximity. The construct is stably expressed in HEK293T cells. […] Images were acquired on an Evotec Opera at 2 wavelengths (488 and 635nm), and the ratio of fluorescence in the nucleus relative to fluorescence in the cytoplasm (N/C Ratio) in the 488nm channel was calculated for a minimum of 400 cells per image. Both agonists and antagonists of the AR receptor induce nuclear translocation to varying degrees. […] The OT AR/SRC-1 assay was also run for 16 hours (see description for OT_AR_ARSRC1_0960).

For assay [8], the target named is Estrogen receptor beta (Homo sapiens) (UniProt Q92731). The experiment in a line: OT_ER_ERbERb_0480: Odyssey Thera (OT) 8-hour HEK293T Protein-Complementation Assay for Estrogen Receptor-beta/-beta Homodimer (AID 2283357).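 Also: active means signal gain over DMSO baseline.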 In short, it runs like this: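 Fluorescence intensity, nuclear for agonists and nuclear plus cytoplasmic for antagonists, was quantified by laser scanning cytometry versus vehicle after 8 h treatment. The cells were HEK293T stably carrying ER beta LBD fragment-complementation partners.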
Chain of Estrogen receptor beta (Homo sapiens) (Q92731 whole entry, looked up, the tested form may be a part): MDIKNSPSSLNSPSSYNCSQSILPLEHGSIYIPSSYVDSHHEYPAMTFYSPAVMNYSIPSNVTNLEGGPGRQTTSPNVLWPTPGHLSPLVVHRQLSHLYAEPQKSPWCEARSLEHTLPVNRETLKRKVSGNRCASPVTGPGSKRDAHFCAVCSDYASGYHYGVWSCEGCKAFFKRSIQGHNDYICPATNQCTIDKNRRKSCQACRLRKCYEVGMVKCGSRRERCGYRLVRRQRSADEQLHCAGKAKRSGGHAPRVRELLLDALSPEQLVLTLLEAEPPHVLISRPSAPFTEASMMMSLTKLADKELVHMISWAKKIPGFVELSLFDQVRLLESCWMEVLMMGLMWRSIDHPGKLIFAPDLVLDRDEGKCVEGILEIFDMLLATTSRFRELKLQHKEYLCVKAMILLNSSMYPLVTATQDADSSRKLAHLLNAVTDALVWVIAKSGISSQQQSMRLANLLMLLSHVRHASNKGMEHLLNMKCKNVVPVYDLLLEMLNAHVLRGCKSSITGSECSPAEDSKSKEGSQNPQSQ

The target of assay [9] is rat Mineralocorticoid Receptor (MR), Nr3c2 (gene 25672) (UniProt P22199). Put plainly: NVS_NR_rMR: NovaScreen (NVS) Nuclear Receptor Binding Assay for rat Mineralocorticoid Receptor (MR) (AID 2283355). As for the experimental part:
NVS_NR_rMR is a biochemical, single-readout assay that uses extracted gene-proteins from Adrenalectomized rat brain supernatant in a tissue-based cell-free assay. Measurements were taken 24 hours after chemical dosing in a 96-well plate.NVS_NR_rMR is one of one assay component(s) measured or calculated from the NVS_NR_rMR assay. It is designed to make measurements of radioligand binding, a form of binding reporter, as detected with scintillation counting signals by Lysate-based radiodetection technology.Data from the assay component NVS_NR_rMR was analyzed into 1 assay endpoint. This assay endpoint, NVS_NR_rMR, was analyzed in the positive analysis fitting direction relative to DMSO as the negative control and baseline of activity. Using a type of binding reporter, loss-of-signal activity can be used to understand changes in the binding as they relate to the gene Nr3c2. Furthermore, this assay endpoint can be referred to as a primary readout, because the performed assay has only produced 1 assay endpoint. To generalize the intended target to other relatable targets, this assay endpoint is annotated to the nuclear receptor intended target family, where the subfamily is steroidal.
Binding assays used specific radioligands (tritiated, iodinated) with non-radioactive competitive displacement ligands in agonist or antagonist protocols (as indicated) and various reference compounds and inhibitors to titrate specific binding to receptors and transporters. Most enzyme assays (CYPs, kinases, phosphatases, proteases, HDACs) used recombinant protein and specific substrates (fluorescence mostly, some colorimetric and radioactive) and inhibitors, followed by a biochemical separation of substrate and product. All assays for the biochemical HTS were initially run in duplicate at a single concentration (10 uM for CYP450 assays and 25 uM for all others). […] Each assay was run with positive and negative controls, and concurrent controls on every plate. […]

Assay [10] addresses PGR (gene 5241) (UniProt P06401). The experiment in a line: NVS_NR_hPR: NovaScreen (NVS) Nuclear Receptor Binding Assay for human Progestron Receptor (PR) (AID 2283360).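 Also: active means loss of bound radioligand signal versus DMSO baseline.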 An outline of the steps: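 Radioligand competition binding on receptor extracted from T47D cells, read by scintillation counting 18 h after dosing. Loss of signal versus DMSO; primary screen in duplicate at 25 uM, actives followed in concentration series.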

Chain of Retinoic acid receptor alpha (Homo sapiens) (P10276 whole entry, looked up): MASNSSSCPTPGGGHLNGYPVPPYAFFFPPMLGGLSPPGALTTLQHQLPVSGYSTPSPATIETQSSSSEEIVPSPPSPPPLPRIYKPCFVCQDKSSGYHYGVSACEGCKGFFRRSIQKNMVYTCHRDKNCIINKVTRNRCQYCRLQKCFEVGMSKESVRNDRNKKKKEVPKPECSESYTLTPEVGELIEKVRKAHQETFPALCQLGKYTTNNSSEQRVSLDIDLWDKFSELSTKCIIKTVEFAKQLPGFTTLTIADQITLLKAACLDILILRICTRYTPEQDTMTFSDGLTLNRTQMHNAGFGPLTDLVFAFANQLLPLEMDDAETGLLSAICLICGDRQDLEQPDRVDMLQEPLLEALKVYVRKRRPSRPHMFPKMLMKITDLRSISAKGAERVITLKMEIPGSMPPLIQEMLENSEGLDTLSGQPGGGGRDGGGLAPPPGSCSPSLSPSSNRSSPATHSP
Chain of PGR (gene 5241) (P06401 whole entry, looked up): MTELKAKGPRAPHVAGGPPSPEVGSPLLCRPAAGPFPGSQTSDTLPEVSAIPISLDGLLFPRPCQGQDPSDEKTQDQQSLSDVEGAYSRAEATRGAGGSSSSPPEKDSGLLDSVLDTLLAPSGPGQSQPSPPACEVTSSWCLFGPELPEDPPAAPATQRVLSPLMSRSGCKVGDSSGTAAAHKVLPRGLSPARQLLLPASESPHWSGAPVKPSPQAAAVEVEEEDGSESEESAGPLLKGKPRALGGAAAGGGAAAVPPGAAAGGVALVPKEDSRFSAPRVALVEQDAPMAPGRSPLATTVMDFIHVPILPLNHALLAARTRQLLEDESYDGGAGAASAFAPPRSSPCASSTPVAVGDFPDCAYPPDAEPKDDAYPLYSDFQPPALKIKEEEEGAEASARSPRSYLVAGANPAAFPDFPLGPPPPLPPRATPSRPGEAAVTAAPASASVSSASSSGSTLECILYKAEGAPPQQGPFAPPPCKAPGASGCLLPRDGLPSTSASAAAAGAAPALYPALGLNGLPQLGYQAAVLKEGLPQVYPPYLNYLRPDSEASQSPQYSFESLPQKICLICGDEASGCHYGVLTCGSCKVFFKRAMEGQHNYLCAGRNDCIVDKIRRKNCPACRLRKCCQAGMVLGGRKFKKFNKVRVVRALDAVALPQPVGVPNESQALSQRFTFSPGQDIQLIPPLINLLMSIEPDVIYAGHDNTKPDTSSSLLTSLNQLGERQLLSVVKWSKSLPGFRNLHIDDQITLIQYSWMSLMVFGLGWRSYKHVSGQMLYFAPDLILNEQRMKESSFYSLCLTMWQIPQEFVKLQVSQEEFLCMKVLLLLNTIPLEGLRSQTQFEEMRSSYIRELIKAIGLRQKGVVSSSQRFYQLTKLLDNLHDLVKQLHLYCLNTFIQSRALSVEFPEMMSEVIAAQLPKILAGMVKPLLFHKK
Chain of Androgen Receptor/SRC-1 Co-activator, AR (gene 367) (P10275 whole entry, looked up, the tested form may be a part): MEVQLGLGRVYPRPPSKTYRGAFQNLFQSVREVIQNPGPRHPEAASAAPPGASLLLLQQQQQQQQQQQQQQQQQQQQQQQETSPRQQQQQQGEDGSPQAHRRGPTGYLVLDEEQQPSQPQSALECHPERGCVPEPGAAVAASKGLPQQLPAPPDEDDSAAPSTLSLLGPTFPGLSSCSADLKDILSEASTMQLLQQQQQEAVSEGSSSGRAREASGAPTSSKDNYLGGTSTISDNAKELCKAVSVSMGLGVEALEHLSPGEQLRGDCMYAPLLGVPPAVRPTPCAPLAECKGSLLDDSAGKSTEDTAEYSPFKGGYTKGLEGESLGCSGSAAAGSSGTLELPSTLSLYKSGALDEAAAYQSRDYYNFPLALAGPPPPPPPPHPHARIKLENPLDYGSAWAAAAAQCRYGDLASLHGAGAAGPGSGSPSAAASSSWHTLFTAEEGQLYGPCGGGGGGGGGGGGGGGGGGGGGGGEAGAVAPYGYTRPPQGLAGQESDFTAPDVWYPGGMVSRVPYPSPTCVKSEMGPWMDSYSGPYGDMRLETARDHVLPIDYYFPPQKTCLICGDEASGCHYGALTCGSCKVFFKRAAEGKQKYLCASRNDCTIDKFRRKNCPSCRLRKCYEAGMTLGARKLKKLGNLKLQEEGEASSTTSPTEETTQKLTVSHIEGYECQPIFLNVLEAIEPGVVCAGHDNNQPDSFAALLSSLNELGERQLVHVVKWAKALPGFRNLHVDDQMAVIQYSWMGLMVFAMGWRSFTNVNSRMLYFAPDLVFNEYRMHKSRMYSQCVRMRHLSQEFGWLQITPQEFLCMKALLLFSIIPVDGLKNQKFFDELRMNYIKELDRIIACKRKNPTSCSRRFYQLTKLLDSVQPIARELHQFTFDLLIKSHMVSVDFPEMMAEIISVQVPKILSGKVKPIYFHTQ
Chain of Estrogen receptor (Homo sapiens) (P03372 whole entry, looked up, the tested form may be a part): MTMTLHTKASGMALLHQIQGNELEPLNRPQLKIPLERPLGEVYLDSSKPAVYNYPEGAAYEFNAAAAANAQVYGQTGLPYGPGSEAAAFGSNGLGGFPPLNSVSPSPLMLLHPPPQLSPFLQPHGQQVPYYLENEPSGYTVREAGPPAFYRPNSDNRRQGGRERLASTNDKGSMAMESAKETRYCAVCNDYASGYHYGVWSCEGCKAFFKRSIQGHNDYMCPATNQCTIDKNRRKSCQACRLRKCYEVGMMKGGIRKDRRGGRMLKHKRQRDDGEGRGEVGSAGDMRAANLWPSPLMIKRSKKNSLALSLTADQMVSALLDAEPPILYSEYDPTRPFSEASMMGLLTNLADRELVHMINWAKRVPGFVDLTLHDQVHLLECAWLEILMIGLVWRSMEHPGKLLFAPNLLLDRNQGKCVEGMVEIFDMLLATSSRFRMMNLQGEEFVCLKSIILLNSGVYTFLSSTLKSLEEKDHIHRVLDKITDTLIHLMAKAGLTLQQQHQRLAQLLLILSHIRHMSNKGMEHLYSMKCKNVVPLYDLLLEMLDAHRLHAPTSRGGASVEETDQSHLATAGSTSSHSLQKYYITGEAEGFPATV
T1 sequence (P03372 whole entry, looked up, the tested form may be a part): as above
T1 sequence (Q92731 whole entry, looked up, the tested form may be a part): as the sequence (Q92731 whole entry, looked up, the tested form may be a part) above
Chain of rat Mineralocorticoid Receptor (MR), Nr3c2 (gene 25672) (P22199 whole entry, looked up): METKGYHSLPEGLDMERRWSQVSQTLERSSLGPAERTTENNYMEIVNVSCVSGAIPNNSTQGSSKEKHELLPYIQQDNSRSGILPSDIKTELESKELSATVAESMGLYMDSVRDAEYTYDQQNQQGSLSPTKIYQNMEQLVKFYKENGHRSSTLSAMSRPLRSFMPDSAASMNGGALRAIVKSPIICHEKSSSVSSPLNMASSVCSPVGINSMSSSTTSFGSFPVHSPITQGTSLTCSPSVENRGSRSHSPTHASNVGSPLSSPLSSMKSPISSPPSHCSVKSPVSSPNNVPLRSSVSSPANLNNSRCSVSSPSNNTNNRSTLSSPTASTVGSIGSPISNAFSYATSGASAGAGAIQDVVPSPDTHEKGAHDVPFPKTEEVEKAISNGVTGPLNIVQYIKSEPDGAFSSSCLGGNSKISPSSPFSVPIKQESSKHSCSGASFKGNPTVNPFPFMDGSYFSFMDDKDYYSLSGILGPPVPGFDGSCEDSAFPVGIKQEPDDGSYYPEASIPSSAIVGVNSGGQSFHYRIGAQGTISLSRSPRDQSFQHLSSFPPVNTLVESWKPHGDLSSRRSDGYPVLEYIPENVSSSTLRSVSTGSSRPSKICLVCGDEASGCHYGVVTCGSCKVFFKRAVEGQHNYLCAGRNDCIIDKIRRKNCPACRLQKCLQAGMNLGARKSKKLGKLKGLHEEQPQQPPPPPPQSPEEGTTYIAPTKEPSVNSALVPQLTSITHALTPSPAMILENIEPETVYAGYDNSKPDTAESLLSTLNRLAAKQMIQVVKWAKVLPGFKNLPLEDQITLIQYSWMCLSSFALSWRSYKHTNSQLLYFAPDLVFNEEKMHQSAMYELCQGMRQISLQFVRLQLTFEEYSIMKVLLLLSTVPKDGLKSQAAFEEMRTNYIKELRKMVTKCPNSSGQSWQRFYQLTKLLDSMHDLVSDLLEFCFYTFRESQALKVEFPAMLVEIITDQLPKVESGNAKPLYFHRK

For `C=C[Si](C)(C)O[Si](C)(C)C=C`, in assay [1], the compound was called inactive.

Regarding `CC/C=C\C/C=C\C/C=C\CCCCCCCC(=O)O`, the compound was called inactive in [1], in assay [2], in assay [3] and in assay [4].

Regarding `CCCCC(CC)CCC(CC(C)C)OS(=O)(=O)O` (stereo not given), the compound was classed as inactive in assay [1], in assay [2], in assay [3] and in [5].

Consider `CC(C)c1ccc2c(C(C)C)cc(C(C)C)c(S(=O)(=O)O)c2c1`, for which the compound was called inactive in assay [1], in assay [6] and in assay [7]. The AC50 in assay [5] was 12.9 µM (active); in assay [4], 7.37 µM (active).

On to `Cc1ccc(C(C)(C)C)cc1`, for which the compound was called inactive in [1] and in assay [4].

`CC(=O)OC(C)C`: the call in [1] and in assay [3] was inactive.

With `CO[Si](OC)(OC)c1ccccc1`, the result in [1], in assay [2] and in assay [3] was inactive.

For the compound `CC(C)(C)c1ccc(OC(=O)c2ccccc2O)cc1`, the call in assay [1] was inactive. The results for the concentration at half-maximal activity (AC50) in assay [2] and in assay [3] were 58.9 µM (active) and 55.2 µM (active), respectively.

With `CN(C)c1ccc(N=Nc2ccccc2C(=O)O)cc1`, the call in assay [1] and in assay [3] was inactive.

For the compound `CCCCCCCC/C=C\CCCCCCCC(=O)O`, the compound was called inactive in assay [1]. The AC50 in [4] was 8.82 µM (active).

With `c1c[nH]cn1`, the result in assay [1], in assay [2] and in [3] was inactive.

In the case of `Cc1ccc(C(C)c2ccc(C)c(C)c2)cc1C`, the results for the AC50 in assay [1], in assay [2] and in assay [3] were 70.3 µM (active), 58 µM (active) and 83.6 µM (active), respectively.

Take `CCCCCCCCCCCCCOP(=O)(O)O`: the outcome in assay [1], in [2], in [3], in [8], in assay [5] and in [4] was inactive.

Regarding `CCN(CCC#N)c1ccc(N=Nc2c(Cl)cc([N+](=O)[O-])cc2Cl)cc1`, the compound was classed as inactive in [1]. Moreover, the AC50 in [5] was 6.24 µM (active).

Take `CCCCC/C=C\CCC=O`: the compound was classed as inactive in assay [1], in [6] and in [7].

In the case of `CCCCCCCC[N+](C)(CCCCCCCC)CCCCCCCC`, the call in assay [1] and in [2] was inactive. Further, in assay [4], the half-maximal activity concentration (AC50) was 6.9 µM (active).

`CC(C)(c1cc(Br)c(OCCO)c(Br)c1)c1cc(Br)c(OCCO)c(Br)c1`: the compound was called inactive in [9].

As for `CC(CC=O)CCCC(C)(C)O` (stereo not given), the outcome in [1], in assay [6] and in [7] was inactive.

On to `CCCCCCCCO[C@@H]1O[C@H](CO)[C@@H](O)[C@H](O)[C@H]1O`, for which the result in assay [1] and in assay [3] was inactive.

As for `O=C(C=Cc1ccccc1)OCc1ccccc1`, the compound was classed as inactive in assay [1], in assay [2] and in [3].

As for `C#CC1(O)CC[C@H]2[C@@H]3CCC4=CCCC[C@@H]4[C@H]3CC[C@@]21C` (stereo not given in full), the compound was classed as inactive in assay [9]. In addition, the AC50 in assay [10] is 39.6 µM (active).

As to `Cc1cc(C)c(C)cc1C`, the compound was called inactive in assay [1] and in [4].

As for `NC(=O)N=NC(N)=O`, the call in [1] and in assay [3] was inactive.

On to `CO[Si](CCC1CCC2OC2C1)(OC)OC` (stereo not given), for which the outcome in [10] was inactive.

As to `C=CC(=O)NC(C)(C)CS(=O)(=O)O`, the call in assay [1], in assay [2] and in [3] was inactive.

Take `OC1CCCC1`: the compound was called inactive in [1], in assay [2] and in assay [3].

As for `CCCCC/C=C\C/C=C\CCCCCCCC(=O)OC`, the compound was called inactive in [1], in assay [2], in [3] and in assay [4].

Regarding `NC(=O)c1ccccc1O`, the result in assay [1] and in [3] was inactive.

On to `CC(C)(C)c1n[nH]c(=O)n(N)c1=O`, for which, in assay [10], the AC50 was 0.131 µM (active).

`O=C1C(N(CO)C(=O)NCO)N(CO)C(=O)N1CO` (stereo not given): the call in assay [1] and in [3] was inactive.

For `OCCCS`, the result in assay [10] was inactive.

For the compound `CNC(=S)NN`, the call in assay [1], in assay [2] and in [3] was inactive.

Regarding `O=S(=O)(O)c1ccccc1C=Cc1ccc(-c2ccc(C=Cc3ccccc3S(=O)(=O)O)cc2)cc1`, the compound was classed as inactive in assay [1], in assay [2] and in assay [3].

On to `CCO[Si](C)(OCC)OCC`, for which the compound was classed as inactive in assay [1] and in [3].

`O=C(C(Cl)Cl)N1CCOC12CCCCC2`: the result in [1] and in [3] was inactive.

Consider `CCCCCCCC/C=C\CCCCCCCC(=O)OCCO`, for which the result in [1], in [3] and in [5] was inactive. Besides, in [4], the AC50 was 12.5 µM (active).

For the compound `CCOC(=O)CC`, the outcome in assay [3] was inactive.
